Reference: PubChem BioAssay (Tox21)
Records with an inconclusive call do not appear. A call without a number means that no potency is given here. The source made the active and inactive calls. Calls come from the whole dose curve; as a rule, active = well fitted cell-killing curve with a large enough effect in the repeat runs; inconclusive = weak or mixed curves, or effect the other way; inactive = flat fitted curve, though single readings scatter.

Assay: cAMP Responsive Elements (CRE) small molecule antagonists, cell-based qHTS assay: qHTS cell viability counter screen (AID 2060913); note: nearly all actives have a fitted effect of over 40% in size
Conditions: CRE-bla HEK293T viability, CellTiter-Glo luminescence, 5 h; series mostly up to 92.4 µM
Outline: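 Viability of NKH477-stimulated (0.25 uM final) CRE-bla HEK293T cells is measured by CellTiter-Glo luminescence following 3 hrs compound exposure at 37 C.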
Potency is the fitted concentration of half-maximal effect.

SMILES	Potency
CCCCCCCCCCCC[N+](C)(C)CC(=O)[O-]	inactive
CC(C)[N+](C)(C)CC(O)COc1cccc2ccccc12 (stereo not drawn)	inactive
Cc1cccc(N(C)C(=S)Oc2ccc3ccccc3c2)c1	inactive
CCOc1cc(OCC)c(C(C)=O)cc1OCC	inactive
OCC(CO)(CO)COCC(CO)(CO)CO	inactive
O=C(N[C@H](CO)[C@H](O)c1ccc([N+](=O)[O-])cc1)C(Cl)Cl	inactive
CC(C)C[C@H](NC(=O)[C@H](Cc1ccccc1)NC(=O)c1cnccn1)B(O)O	inactive
C=CCNc1nc(NCC=C)nc(N2CCN(C(c3ccc(F)cc3)c3ccc(F)cc3)CC2)n1	inactive
CCCC(=O)O[C@]1(C(=O)CCl)[C@@H](C)C[C@H]2[C@@H]3CCC4=CC(=O)C=C[C@]4(C)[C@@]3(F)C(=O)C[C@@]21C	inactive
CC(N)C12CC3CC(CC(C3)C1)C2 (stereo not drawn)	inactive
Cc1ccccc1OCC(=O)O	inactive
CC1(CN2CCC(n3c(=O)[nH]c4ccccc43)CC2)OCc2ccccc2-n2cccc21 (stereo not drawn)	inactive
ICCc1ccccc1	inactive
C=C(CC)C(=O)c1ccc(OCC(=O)O)c(Cl)c1Cl	inactive
Nc1ccc(N)c2ccccc12	inactive
NC(=O)c1c(Cl)cccc1Cl	inactive
C[C@H]1O[C@@H](O[C@H]2[C@@H](O)C[C@H](O[C@H]3[C@@H](O)C[C@H](O[C@H]4CC[C@@]5(C)[C@H](CC[C@@H]6[C@@H]5C[C@@H](O)[C@]5(C)[C@@H](C7=CC(=O)OC7)CC[C@]65O)C4)O[C@@H]3C)O[C@@H]2C)C[C@H](O)[C@@H]1O	63.2 nM (active)
COc1cc(C(=O)NCc2ccc(OCCN(C)C)cc2)cc(OC)c1OC	inactive
